# Experimental data taken from PubChem BioAssay AID485344 (National Center for Advancing Translational Sciences (NCATS), 2010).
# About 6,900 (2%) of roughly 340,000 compounds were called active. Shown is part of a subset that was picked to be rich in actives. Unmarked numbers belong to inactive results. Rule as the data show it: active = inhibition above about 30%; inactive = below that, where a call was filed.
# Target: D(2) dopamine receptor (Homo sapiens) (UniProt P14416)
# Assay: HTS Assay for Allosteric Antagonists of the Human D2 Dopamine Receptor: Primary Screen for Antagonists; also: 0% is about no effect
# Conditions: HEK293 TREx D2 cells, calcium flux, dopamine EC80; at 10 µM; stronger effect = higher value
# In short: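 Tetracycline-induced HEK293 TREx cells expressing D2 receptor forced-coupled to calcium signalling, loaded with no-wash calcium dye. Compounds added and calcium flux read 180 s, then dopamine added at EC80 and read a further 180 s.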
# Sequence of D(2) dopamine receptor (Homo sapiens) (P14416 whole entry, looked up): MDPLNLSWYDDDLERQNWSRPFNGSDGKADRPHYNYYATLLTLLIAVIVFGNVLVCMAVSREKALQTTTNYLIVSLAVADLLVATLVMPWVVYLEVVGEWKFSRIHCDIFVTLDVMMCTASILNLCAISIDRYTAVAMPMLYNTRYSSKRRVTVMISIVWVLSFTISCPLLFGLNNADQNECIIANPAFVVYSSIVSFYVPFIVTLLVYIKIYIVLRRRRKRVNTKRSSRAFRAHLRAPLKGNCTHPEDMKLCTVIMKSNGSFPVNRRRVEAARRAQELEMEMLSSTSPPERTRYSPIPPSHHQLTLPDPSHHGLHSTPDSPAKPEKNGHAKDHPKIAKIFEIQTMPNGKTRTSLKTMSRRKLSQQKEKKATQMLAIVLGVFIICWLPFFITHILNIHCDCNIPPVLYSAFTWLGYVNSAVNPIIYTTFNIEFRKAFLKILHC
row,SMILES,inhibition
1,O=C(CCN1CCN(C/C=C/c2ccccc2)CC1)Nc1cccc(F)c1,-21%
2,Cc1nc2ccccc2n1CC(O)c1ccccc1 (stereo unspecified),2.64%
3,Fc1ccc(CNCc2ccc(Br)cc2)cc1,48.7% (active)
4,COc1ccc(N2CCN(C(=O)COC(=O)c3cccc(S(=O)(=O)Nc4ccccc4OC)c3)CC2)cc1,3.16%
5,COc1ccc(NC(=O)c2cn(-c3ccccc3)nc2SC)cc1,60.7% (active)
6,COc1cccc(C(=O)N2CCCC(CCC(=O)NCc3ccc(F)c(F)c3)C2)c1 (stereo unspecified),34.4% (active)
7,CNC(=O)C(NC(=O)c1ccccc1)=C(C)C,-6.51%
8,Cc1ccc(NC(=O)c2cccc(S(=O)(=O)N3CCCc4ccccc43)c2)nc1,7.09%
9,COc1ccc(C(=O)NC2CC2)cc1OC1CCN(Cc2ccc(SC)cc2)CC1,2.51%
10,N[C@@H](Cc1ccccc1)C(=O)N1CCOCC1,-3.78%
11,CCCC[C@H]1COCCS(=O)(=O)N1Cc1cccc(Cl)c1,0.354%
12,O=C(CNS(=O)(=O)c1ccccc1)N1CCN(C(=O)c2ccco2)CC1,-2.75%
13,CCC(C)N(C(=O)CSc1ncnc2c1cnn2-c1ccccc1)C1CCS(=O)(=O)C1 (stereo unspecified),1.86%
14,CCN(CC(=O)Nc1cc(Cl)ccc1C)C(=O)CSCc1ccc(C)cc1,-3.18%
15,COc1ccccc1CNC(=O)COC(=O)c1sc(C)nc1C,16.2%
16,O=C(Cc1ccc(Cl)cc1)NC1CCS(=O)(=O)C1 (stereo unspecified),-2.94%
17,CCOC(=O)C1=C(COC(=O)[C@H](C)NS(=O)(=O)c2ccccc2F)NC(=O)NC1C (stereo partly specified),11%
18,O=C(NNC(=O)c1cc(S(=O)(=O)N2CCCCC2)ccc1Cl)c1ccccc1O,9.25%
19,COc1ccc(CN2CC(C(=O)NCCc3ccc(Cl)cc3)CC2=O)cc1 (stereo unspecified),4.69%
20,O=C(COC(=O)C1(c2ccc(F)cc2)CCCC1)N1CCNC1=O,7.82%
21,Nc1ccc(C(=O)N2CCN(S(=O)(=O)c3ccc(Cl)cc3)CC2)cc1[N+](=O)[O-],1.49%
22,Cc1ccc(C)c(OCC(=O)NNC(=O)C2CCC2)c1,-10.9%
23,O=c1c2ccccc2ccc2ccc(P(=O)(O)O)cc12,1.32%

row,SMILES,inhibition
1,O=C(O)Cc1sc(-c2ccccc2)nc1-c1cccs1,3.67%
2,O=C(Nc1ccccc1N1CCOCC1)c1ccncc1,-22.1%
3,CCOc1ccc(S(=O)(=O)NCCC(=O)NCC2CCCO2)cc1 (stereo unspecified),6.91%
4,CCC(C)(C)NC(=O)/C=C/c1cc(OC)c(OC)c(S(=O)(=O)N2CCc3ccccc32)c1,40.9% (active)
5,CCC(C(=O)OCCN(CC)CC)c1ccccc1 (stereo unspecified),6.37%
6,COc1ccc(NC(=O)c2sc(N)nc2-c2ccccc2)cc1,-6.34%
7,O=C(CCN1CCN(C/C=C/c2ccccc2)CC1)Nc1ccccc1Cl,31.9% (active)
8,CC1(C)NC(=O)N(CC(=O)N2CCN(S(=O)(=O)c3ccccc3F)CC2)C1=O,-6.83%
9,S=C(NCCCc1ccccc1)Nc1ccc(Br)cc1,3.8%
10,CCOC(=O)N1CCC(NC(=O)COc2cc(=O)n(C)c3ccccc23)CC1,7.2%
11,COc1ccccc1/C=C/C=N/NC(=O)CN1CCN(Cc2ccccc2)CC1,-10.7%
12,C=C(C)CNc1cc(S(=O)(=O)N2CCOCC2)ccc1Oc1ccccc1,-1.1%
13,COc1cc(CN2CCCN(C)CC2)c([N+](=O)[O-])cc1OC,24.2%
14,Cc1noc(C)c1S(=O)(=O)N(CC(=O)NCc1ccc(Cl)cc1)c1ccc2c(c1)OCO2,1.26%
15,CCOc1ccc(NC(=O)Nc2cc(C)on2)cc1,-12.8%
16,c1ccc(CC2CCN(c3nc4ccccc4n4cnnc34)CC2)cc1,37.6% (active)
17,CCc1ccc(-c2nn(-c3ccccc3C)cc2C(=O)N2CCN(C3CCS(=O)(=O)C3)CC2)cc1 (stereo unspecified),3.49%
18,Cc1ccc(C)c(CN2CCC(CNC(=O)Nc3ccc(C)c(F)c3)CC2)c1,-38%
19,Cc1ccc(N2C(=O)C3C4C=CC(CC4)C3C2=O)cc1Br (stereo unspecified),54.9% (active)
20,Cc1cc(OCCN2CCCC2)cc(C(C)C)c1,46.1% (active)
21,COc1cccc(NC(=O)COC(=O)/C=C/c2ccco2)c1,13.2%
22,c1ccc(-c2cc3c(NCC4COc5ccccc5O4)ncnc3s2)cc1 (stereo unspecified),31.8% (active)
23,CC(C)c1ccc(/C=C/C(=O)NCCCN2CCOCC2)cc1,-4.54%

row,SMILES,inhibition
1,CC(O)c1nc2c(c(=O)n(C)c(=O)n2C)n1C (stereo unspecified),0.261%
2,OCCNCc1cccc(OCc2ccccc2Cl)c1,1.43%
3,CCN(CC)c1ccc(NC(=O)CN2C(=O)NC3(CCc4ccccc43)C2=O)cc1 (stereo unspecified),2.26%
4,N=C1C(c2nc3ccccc3s2)=C(O)CN1NC(=O)c1ccc([N+](=O)[O-])cc1,42.3% (active)
5,CC(CCc1ccccc1)NCC(O)c1cccc([N+](=O)[O-])c1 (stereo unspecified),58.8% (active)
6,C[C@H](NC(=O)c1ccccc1Cl)C(=O)OCC(=O)N1CCN(c2ccccc2)CC1,8.27%
7,O=C(NC(=O)c1ccccc1)NC(=O)c1ccccc1,27%
8,O=S(=O)(c1ccc(SCc2ccccc2)nc1)N1CCCCCC1,-5.53%
9,Cc1cc(C(=O)Nc2ccc(C)c(S(=O)(=O)N3CCOCC3)c2)c2ccccc2n1,3.28%
10,CC(=O)N1CCc2c(sc(NC(=O)CCS(=O)(=O)c3ccc(C)cc3)c2C(N)=O)C1,-1.82%
11,CCC(=O)Nc1ccc2c(c1)nc(CCN1CCN(c3ccccn3)CC1)n2C,57% (active)
12,Cc1cccc2c1N(CC(=O)OC(C)C)C(=O)C2=O,0.945%
13,Cc1cccc(NS(=O)(=O)c2ccc(C)c(C(=O)NCC(c3ccccc3)N(C)C)c2)c1 (stereo unspecified),-4.69%
14,CC(C)c1ccc(S(=O)(=O)N2CCN(C(C)C(=O)NC3CCCC3)CC2)cc1 (stereo unspecified),-16.2%
15,Cc1ccccc1C(=O)NCC(c1ccco1)N1CCc2ccccc21 (stereo unspecified),-18.5%
16,COc1ccc(C(=O)OCC(=O)NCCCc2ccccc2)cc1OC,7.85%
17,CC1CN(C(=O)CCC(=O)NCc2cccnc2)c2ccccc2O1 (stereo unspecified),35.5% (active)
18,Cc1ccc(S(=O)(=O)Nc2nc3ccccc3s2)cc1[N+](=O)[O-],-1.44%
19,Cc1ccc(S(=O)(=O)N(C)C)cc1NC(=O)c1ccc(-n2cncn2)c([N+](=O)[O-])c1,2.81%
20,COc1ccccc1N1CCN(Cc2ccc(OC)c3ccccc23)CC1,72.3% (active)
21,CCN(CC)CCn1c2c(c(SCC(=O)Nc3ccc(C(C)C)cc3)nc1=O)CCC2,14.2%
22,C/C(=N\N(C)C)c1ccc(OCCOc2ccc([N+](=O)[O-])cc2)cc1,33.5% (active)
23,O=C(NCCCN1CCOCC1)c1ccc(N2CCCC2)c([N+](=O)[O-])c1,-5.74%

row,SMILES,inhibition
1,Cc1n[nH]c(=O)c2c(NC(=O)CSc3cc(Cl)ccc3Cl)oc(C)c12,10%
2,O=C(Nc1ccccc1C(=O)Nc1ccncc1)c1ccc([N+](=O)[O-])cc1,-16%
3,COc1cc(/C=N/NC(=O)Cc2ccccc2)cc(OC)c1OC,1.38%
4,CC(=O)NCC(=O)N(Cc1ccco1)C1(C(=O)NC2CCCC2)CCCCC1,22.2%
5,O=C(NCCC1CCCCN1S(=O)(=O)c1cccs1)C(=O)Nc1ccc(F)cc1F (stereo unspecified),7.7%
6,O=C(NC1CCCCC1)N1CCc2[nH]c3ccccc3c2C1,-14.3%
7,COc1ccc(N2CCN(Cc3nnc(-c4ccccc4)o3)CC2)cc1,9.11%
8,Cc1ccc(NC(=O)CN(C)C(=O)c2cccc(S(=O)(=O)N3CCCC3)c2)cc1,-2.36%
9,O=S(=O)(Nc1ccc(-n2cnnn2)cc1)c1ccc(Cl)cc1,-3.4%
10,CCc1nnc(NC(=O)CSc2nnc(-c3ccncc3)n2Cc2ccccc2)s1,30.7% (active)
11,CC(OC(=O)CN1C(=O)c2ccccc2C1=O)C(=O)c1ccccc1 (stereo unspecified),10.6%
12,O=C(COC(=O)c1cccc(Cl)c1)NC1CCCCCCC1,4.87%
13,COc1cc(CNCc2cccs2)cc(Br)c1OC,-4.22%
14,CCOc1ccc(S(=O)(=O)N2CCC(C(=O)NCC(=O)Nc3cccc(Cl)c3C)CC2)cc1,0.735%
15,Cn1c(SCC(=O)c2cccs2)nnc1-c1ccco1,-10.8%
16,O=C(CCc1nc(-c2ccccc2)no1)Nc1cccc(C(=O)NC2CC2)c1,-8.46%
17,CCOc1cc(/C=C/C(=O)OCC(=O)NCCN2C(=O)CSC2=O)ccc1OCC(C)C,2.85%
18,COC(=O)c1ccc(NS(=O)(=O)c2cc3c4c(c2)C(C)C(=O)N4CCC3)cc1 (stereo unspecified),4.01%
19,N#CC1(NC(=O)COC(=O)Cc2n[nH]c(=O)c3ccccc23)CCCCC1,-5.98%
20,Cc1c(C)c2c(OCC(=O)NCCCO)cc3c(c2oc1=O)CCC(C)(C)O3,-0.698%
21,COc1ccc(CC2c3cc(OC)c(OC)cc3CC[N+]2(C)CCC(=O)OCCCCCOC(=O)CC[N+]2(C)CCc3cc(OC)c(OC)cc3C2Cc2ccc(OC)c(OC)c2)cc1OC (stereo unspecified),2.9%
22,Cc1cc(OCCCN2CCN(Cc3ccccc3)CC2)ccc1[N+](=O)[O-],-14.3%
